These results are taken from PubChem BioAssay AID651598 (Sanford-Burnham Center for Chemical Genomics, 2012).

Where “and” joins values, the source holds several entries; their conditions need not be identical. Equal values may be shown once.

The target of the experiment is C-X-C chemokine receptor type 6 (Homo sapiens) (UniProt O00574). Kind of experiment: APJ beta-arrestin recruitment blockade alongside CXCR6 – cell-based, DiscoveRx, panel, CHO-K1, counter-screen for CXCR6 antagonist project, SAR follow-up (AID 651598). The note with it: CHO-K1 PathHunter beta-arrestin luminescence, antagonist mode; run 3, at 80 µM (top of the series). Background: Arrestin recruitment assays detect the binding of arrestin to an activated receptor.
Sequence of C-X-C chemokine receptor type 6 (Homo sapiens) (O00574 whole entry, looked up): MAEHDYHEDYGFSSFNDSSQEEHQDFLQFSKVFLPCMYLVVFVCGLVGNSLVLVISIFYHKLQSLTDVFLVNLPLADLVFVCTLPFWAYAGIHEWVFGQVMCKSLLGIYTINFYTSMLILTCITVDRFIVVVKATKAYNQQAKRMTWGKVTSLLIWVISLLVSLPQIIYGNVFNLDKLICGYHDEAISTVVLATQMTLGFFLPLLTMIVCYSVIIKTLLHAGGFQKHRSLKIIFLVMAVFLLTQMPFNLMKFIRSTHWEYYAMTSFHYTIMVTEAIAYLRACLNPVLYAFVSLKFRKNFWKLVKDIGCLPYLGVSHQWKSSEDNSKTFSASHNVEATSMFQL
By inhibition is commonly meant the relative decrease from the control value, in per cent. As to `COc1cc(C(=O)NC2CCN(CC(=O)Nc3ccccc3)CC2)cc(OC)c1OC`, the inhibition is 6.56%.

In the case of `COc1cc(C(=O)NC2CC3CCCC(C2)N3CC(=O)Nc2ccccc2)cc(OC)c1OC` (stereo not drawn), the inhibition was 91% and 42.4% and 18.6%.

In the case of `COc1cc(C(=O)NC2CC3CCC(C2)N3CC(=O)Nc2ccccc2)cc(OC)c1OC` (stereo not drawn), the inhibition was 56.5% and 4.53%.
